Screening data from PubChem.
An excerpt weighted towards active compounds, which were near 0.71% of everything screened.
RGS12 GoLoco inh = RGS12 GoLoco-Gai1 interaction inhibition; P63096; Gai1:RGS12 GoLoco peptide FP, rhodamine, 10 min; Potency, µM (titrated, usually from 61.6 µM), without a hit: at the highest dose activity, negative = inhibition, most hits filed as inhibitors; 230,000 tested, 0.44% active; active = well fitted inhibition curve with a large enough effect, not every such curve was filed as active; inactive = no such curve, though single readings can be large or run the other way; also: % is scaled to controls: 0 for no effect and ±100 for the full control effect; nearly all actives have a fitted effect of over 30% in size
RECQ1 inh-1 = RECQ1 (human) helicase inhibition; 240,000 tested, 0.54% active; P46063; RECQ1 DNA unwinding, red fluorescence kinetic read; Potency, µM (highest dose often 57.3 µM), inactives show at the highest dose activity, negative = inhibition, usual class: inhibitors;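 also: plate controls were vehicle for no effect and no enzyme for full effect; nearly all actives have a fitted effect of over 30% in size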
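RECQ1T1 50 nM; forked duplex (20 bp + 30-nt ss tails) 200 nM, ATP 2 mM final; pH 8.0, 2 mM MgCl2, 2.5 ug/ml poly(dI-dC); 15 min compound preincubation; discontinuous kinetic read over 2 h at RT.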
TR SRC2 fluor cs = Texas Red fluorescence interference in TRb-SRC2 counter-screen | 280,000 tested, 0.29% active | TRb/SRC2 Texas Red total fluorescence interference | Potency, µM (titrated, usually from 106 µM), inactives show at the top dose fluorescence change, negative = quenching; active = well fitted curve in either direction with a large enough effect; inconclusive = small, poorly fitted or top-dose-only effect; also: % is scaled to controls: 0 for no effect and ±100 for the full control effect
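Flags fluorescent or light-absorbing compounds by total fluorescence, S + 2P, at 555 nm excitation and 632 nm emission. Mixture: 20 nM Texas Red SRC2 peptide, 0.6 uM human TRb LBD, 1 uM T3, 5% DMSO; compound exposure 5 h at ambient temperature.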
ERG-DNA inh = inhibitors of human ERG Ets domain-DNA interaction | P11308 | fluorescence polarization, His-ERG Ets domain / labelled DNA | Potency, µM (doses to about 76.9 µM), without a hit: at the top dose FP activity, negative = inhibition, usual class: inhibitors | 370,000 tested, 0.028% active; active = well fitted inhibition curve with a large enough effect in the polarisation, with a control signal flat; inconclusive = small, poorly fitted or top-dose-only effect, or effect the other way, or a change in a side signal; inactive = no such curve, though single readings can be large or run the other way; the % refers to the polarisation;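 also: polarization taken with two DNA probes labelled with fluorescein and Texas red; % of control where 0% means no effect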
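His-tagged ERG Ets domain (1 uM in the protein solution; 300mM KCl, 50mM Tris-HCl, 1mM EDTA, 1mM DTT, pH 7.5) received compound, then a probe mix of 5 nM fluorescein-DNA and 100nM Texas-615-DNA. Fluorescence polarization was read for both dyes.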
TRb-SRC2 inh = inhibitors of human thyroid hormone receptor beta-SRC2 interaction; TRbeta-SRC2 peptide binding, fluorescence polarization; receptor liganded with 1 µM T3; Potency, µM (top dose mostly 106 µM), for inactives: at the highest dose activity change, negative = inhibition, actives largely listed as inhibitors; 280,000 tested, 0.065% active; AID 1469;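 also: plate controls were bound peptide for no effect and peptide without receptor for full effect; nearly all actives have a fitted effect of over 50% in size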
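Fluorescence polarization of 20 nM Texas Red SRC2 peptide (20-aa NR interaction domain) bound to 0.6 uM human TRb ligand-binding domain, with 1 uM T3, after 5 hr at ambient temperature; inhibition seen as decreased polarization.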
BLM inh-1 = blocks DNA unwinding by human BLM helicase. P54132. recombinant BLM DNA unwinding, fluorescence dequenching. Potency, µM (doses to about 56.1 µM), for inactives: at the top dose activity change, negative = inhibition, hits mostly inhibitors. 350,000 tested, 0.2% active;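 also: plate controls were vehicle for no effect and no enzyme for full effect; nearly all actives have a fitted effect of over 35% in size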
Target sequence (P54132 whole entry, looked up): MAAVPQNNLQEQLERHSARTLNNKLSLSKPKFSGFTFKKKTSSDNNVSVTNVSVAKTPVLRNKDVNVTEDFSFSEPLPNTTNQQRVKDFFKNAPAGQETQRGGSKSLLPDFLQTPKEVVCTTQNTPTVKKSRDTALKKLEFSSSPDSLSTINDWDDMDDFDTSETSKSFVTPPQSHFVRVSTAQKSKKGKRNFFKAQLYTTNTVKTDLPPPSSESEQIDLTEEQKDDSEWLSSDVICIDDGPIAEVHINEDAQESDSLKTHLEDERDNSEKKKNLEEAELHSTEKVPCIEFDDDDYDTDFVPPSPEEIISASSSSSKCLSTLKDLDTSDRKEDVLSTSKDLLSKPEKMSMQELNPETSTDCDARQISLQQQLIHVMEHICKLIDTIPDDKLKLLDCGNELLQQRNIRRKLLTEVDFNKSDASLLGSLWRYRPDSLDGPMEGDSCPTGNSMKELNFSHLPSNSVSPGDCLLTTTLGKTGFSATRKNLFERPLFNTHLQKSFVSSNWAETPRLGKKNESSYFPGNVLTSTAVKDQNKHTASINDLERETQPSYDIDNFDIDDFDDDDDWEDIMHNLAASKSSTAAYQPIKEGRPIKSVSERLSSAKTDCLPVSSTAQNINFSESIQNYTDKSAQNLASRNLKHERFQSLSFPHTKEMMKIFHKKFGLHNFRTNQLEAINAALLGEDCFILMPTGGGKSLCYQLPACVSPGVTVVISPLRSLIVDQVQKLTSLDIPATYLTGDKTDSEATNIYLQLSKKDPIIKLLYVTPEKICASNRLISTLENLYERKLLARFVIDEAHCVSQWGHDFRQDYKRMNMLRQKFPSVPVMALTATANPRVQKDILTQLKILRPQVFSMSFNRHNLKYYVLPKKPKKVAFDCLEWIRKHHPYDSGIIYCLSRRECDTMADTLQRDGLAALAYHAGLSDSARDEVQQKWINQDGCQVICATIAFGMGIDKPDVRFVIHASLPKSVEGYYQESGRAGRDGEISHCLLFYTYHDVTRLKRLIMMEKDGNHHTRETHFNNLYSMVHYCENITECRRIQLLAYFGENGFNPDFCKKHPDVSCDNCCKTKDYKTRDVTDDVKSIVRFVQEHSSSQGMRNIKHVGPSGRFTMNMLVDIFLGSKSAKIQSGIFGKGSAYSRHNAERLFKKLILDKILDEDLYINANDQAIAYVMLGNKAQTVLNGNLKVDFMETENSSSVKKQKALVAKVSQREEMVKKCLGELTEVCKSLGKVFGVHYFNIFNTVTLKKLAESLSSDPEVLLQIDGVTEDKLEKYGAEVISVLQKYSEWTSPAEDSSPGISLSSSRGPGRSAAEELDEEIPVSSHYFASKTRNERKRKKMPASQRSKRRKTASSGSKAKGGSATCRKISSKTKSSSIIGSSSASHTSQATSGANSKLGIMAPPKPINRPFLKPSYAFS
BLM inh-2 = confirmation of inhibitors of human Bloom syndrome helicase BLM; AID 2585; Potency, µM, for the others: max response, negative = inhibition, usual class: inhibitors; shares compounds with BLM inh-1; 220 tested, 40% active; BLM DNA unwinding, fluorescence quenching, biochemical;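 also: strand separation dequenches TAMRA so unwinding raises red fluorescence; series mostly up to about 69 µM; % is scaled to controls: 0 for no effect and ±100 for the full control effect; nearly all actives have a fitted effect of over 45% in size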
RECQ1 conf = confirmation of human RECQ1 helicase inhibitors; 610 tested, 28% active; shares compounds with RECQ1 inh-1; Potency, µM (top dose mostly 229 µM), without a hit: at the top dose activity change, negative = inhibition, hits mostly inhibitors; RECQ1 helicase DNA unwinding, fluorescence; also: % is scaled to controls: 0 for no effect and ±100 for the full control effect; nearly all actives have a fitted effect of over 45% in size
ADP FP counter = displaces ADP in a fluorescence polarization counter-screen for RECQ1 hits | shares compounds with RECQ1 inh-1 | ADP fluorescence polarization displacement counterscreen | Potency, µM (doses to about 228 µM), without a hit: top-dose activity change, negative = inhibition, most hits filed as inhibitors | 530 tested, 27% active | AID 2711; also: % is scaled to controls: 0 for no effect and ±100 for the full control effect; nearly all actives have a fitted effect of over 45% in size
RECQ1 inh-2 = RECQ1 helicase inhibition confirmed, round 2; 1,100 tested, 15% active; shares compounds with RECQ1 inh-1; Potency, µM (series often up to 119 µM), for the others: at the top dose activity, negative = inhibition, hits mostly inhibitors; recombinant RECQ1 DNA unwinding, red fluorescence; also: % is scaled to controls: 0 for no effect and ±100 for the full control effect; nearly all actives have a fitted effect of over 50% in size
Active calls of the source: *; i = inactive; u = inconclusive; x = no result given; ! = not confirmed by another sample; [ ] = dose if it differs, or a comment. Unless noted, calls follow the shape of the dose curve; as a rule, active = well fitted curve in the direction sought with a large enough effect; inconclusive = small, poorly fitted or top-dose-only effect, or another doubt; inactive = no such curve, though single readings can be large; an effect the other way counts as inactive or inconclusive. Potency is read from the fitted curve at half-maximal effect.

SMILES	RGS12 GoLoco inh	RECQ1 inh-1	TR SRC2 fluor cs	ERG-DNA inh	TRb-SRC2 inh	BLM inh-1	BLM inh-2	others
CCc1ccc(CNCc2c(C(=O)O)c(C)n(Cc3c(F)cccc3Cl)c2C)cc1	x	x	-1.3%	0.6%	9.4%	2.4%	x
O=C1OC(Nc2cc(Br)cc3cccnc23)c2ccccc21 (configuration not stated)	-1.4%	i	4.4%	-1.7%	0.7%	22.4µM*	-4.5%
Cc1ccc(SCc2cc(=O)c3c(=O)n(-c4ccccc4)[nH]c3[nH]2)cc1	10.0%	u	u	-10.4%	-9.9%	15.8µM*	4.9%	RECQ1 inh-2=-6.9%
O=C(c1cn(CCOc2ccc(Cl)cc2)c2ccccc12)C1CCCCC1	x	x	-18.4%	-12.0%	2.4%	-8.8%	x
Cc1cc(C(=O)COC(=O)CNC(=O)c2ccco2)c(C)n1Cc1ccco1	12.6%	u	-3.0%	-6.1%	0.3%	-16.7%	x	RECQ1 inh-2=-5.8%
O=C(O)c1cccc(-n2cccc2/C=C2/NC(=O)N(c3ccc(Cl)cc3)C2=O)c1	-7.6%	31.6µM*	17.8µM*[quencher]	-15.6%	u	3.55µM*	14.5µM*	RECQ1 conf=u
CCCCCCCCCCO	x	x	0.0%[5.17e+03 µM]	x	3.4%[5.17e+03 µM]	x	x
CN(C)CCN(Cc1ccc(Cl)cc1)c1ccccn1	-4.5%	-11.6%	1.8%	17.7%	3.3%	-10.0%	x
Cc1nc2ccc3nc(NC(=O)c4ccc5c(c4)OCCO5)sc3c2s1	-2.1%	-3.1%	-2.2%	-10.4%	3.1%	-9.3%	u
CCC(=O)NC(=S)Nc1ccc(-c2nc3ccccc3s2)cc1	2.0%	-1.8%	0.4%	-2.9%	9.2%	-2.6%	x
COc1cccc(N=Nc2c(=O)[nH]n3c(=O)c4c([nH]c23)CCC4)c1	3.3%	-16.1%	-16.9%	18.5%	0.5%	-21.7%	x
Oc1ccc(-c2cn3c(n2)SCC3)cc1O	-18.4%	2.51µM*	-3.6%	-8.1%	-1.3%	15.8µM*	u	RECQ1 inh-2=7.08µM*
O=C1C(N2CCOCC2)=C(n2nnc3ccccc32)C(=O)c2ccccc21	1.3%	-19.1%	-10.0%	13.0%	u	35.5µM*	u
Nc1ccc2nc(-c3ccc(Cl)cc3)[nH]c2c1	18.3%	-12.6%	-15.6%	-4.4%	1.6%	-10.8%	x
CC(=O)[C@]1(O)Cc2c(O)c3c(c(O)c2[C@@H](O[C@H]2C[C@H](N)[C@H](O)[C@H](C)O2)C1)C(=O)c1ccccc1C3=O	1.58µM*	28.2µM*	44.7µM*[fluorescent]	3.16µM*	u	-56.3%	-71.9%	RECQ1 conf=35.5µM*;ADP FP counter=0.562µM*
COc1cccc2c1C(=O)c1c(O)c3c(c(O)c1C2=O)C[C@@](O)(C(C)=O)C[C@@H]3O[C@H]1C[C@H](N)[C@H](O)[C@H](C)O1	1.58µM*	28.2µM*!	44.7µM*![fluorescent]	0.794µM*	22.4µM*!	28.2µM*	36.3µM*	ADP FP counter=0.631µM*
Nc1ccc2nc(-c3cc(Cl)c(N)c(Cl)c3)[nH]c2c1	39.6%	2.0%	-3.6%	1.4%	11.1%	14.1µM*	u
Cc1ccc(-n2nc(C)c3c2OC(N)=C(C#N)C3c2ccoc2)cc1 (configuration not stated)	9.4%	u	-10.9%	5.7%	u	-6.2%	x	RECQ1 inh-2=-6.7%
Cc1ccccc1NC1=C/C(=N\S(=O)(=O)c2ccc(C(=O)O)cc2)c2ccccc2C1=O	x	x	x	-16.8%	x	7.08µM*	11.5µM*
CC(C)(C)[C@@H]1C=C(C(=O)NCc2ccccc2)O[C@H](OCc2ccc(CO)cc2)C1	-1.4%	u	-0.4%	-1.5%	5.3%	-5.3%	x	RECQ1 conf=5.9%[114 µM];ADP FP counter=u
Cc1ccc(N2CC(C(=O)NCc3ccc(C)n3C)CC2=O)cc1 (configuration not stated)	-8.8%	u	-5.9%	2.0%	-8.4%	-8.8%	x	RECQ1 inh-2=-8.9%
O=C(CSCc1ccccc1Br)N/N=C/c1ccc(OCC(=O)N2CCCCC2)cc1	x	-6.4%	-3.9%	0.2%	-1.8%	-2.6%	x
CN(C)c1ccc(/C=C/c2ccc3c4ccccc4ccc3[n+]2-c2ccccc2)cc1	70.7%	20µM*	12.6µM*[fluorescent]	149.6%	u	u	68µM*	RECQ1 conf=22.4µM*
Cc1nc2[nH]c(=S)n(C)c(=O)c2nc1C	-12.7%	-0.9%	-1.9%	x	-9.1%	4.8%	x
O=C(O)c1ccc(S(=O)(=O)/N=C2\C=C(Nc3ccccc3F)C(=O)c3ccccc32)cc1	x	x	x	3.3%	x	8.91µM*	16.2µM*
SMILES	RGS12 GoLoco inh	RECQ1 inh-1	TR SRC2 fluor cs	ERG-DNA inh	TRb-SRC2 inh	BLM inh-1	BLM inh-2	others
CN(C)c1ccc(N2C(=O)CSC2=S)cc1	235.6%	u	-10.2%	u	-3.8%	-3.1%	x	RECQ1 inh-2=-23.7%
CCCOc1ccc(/C=c2\sc3nc(-c4ccco4)nn3c2=O)cc1OCC	37.0%	u	2.3%	6.0%	-13.9%	-1.5%	x
CCn1c(SCC(N)=O)nc2sc3c(c2c1=O)CCN(C)C3	-11.8%	7.1%	-0.2%	5.0%	9.7%	0.708µM*	10.1%
CN(C)C(=O)CSc1ncnc2scc(-c3ccccc3)c12	152.4%	u	1.7%	9.3%	9.1%	8.8%	x	RECQ1 inh-2=-7.1%
COC(=O)c1cc(=O)c(O)c2c(O)c(O)ccc2c1	2.82µM*	8.91µM*	u	x	-1.5%	u	u
COC(=O)Nc1ccc(S(=O)(=O)N2CCCCC2C(=O)O)cc1 (configuration not stated)	-3.3%	i	-3.0%	5.9%	-1.2%	-3.7%	x	RECQ1 conf=-4.1%;ADP FP counter=8.3%
CN1CCc2c(sc(NC(=O)c3cc4cc([N+](=O)[O-])ccc4s3)c2C(N)=O)C1	0.7%	u	-17.9%	x	-9.7%	28.2µM*	28.9µM*
O=C1Nc2ccc(I)cc2/C1=C/c1cc(Br)c(O)c(Br)c1	98.5%	25.1µM*!	u	x	4.8%	u	96.1µM*
C=C(c1ccc(C(=O)O)cc1)c1cc2c(cc1C)C(C)(C)CCC2(C)C	x	x	x	x	x	u	68µM*	RECQ1 conf=u
COc1ccc2nc3cccc(OC)c3nc2c1	3.0%	0.6%	-11.9%	26.7%	u	3.55µM*	9.9%
